# Measured values taken from PubChem BioAssay (EPA / NIEHS).
# Results filed as inconclusive are left out. Active and inactive are the calls of the source. Rule for the calls, unless noted: active = hit-call score of the fitted dose curve at least 0.9, where 1 is the maximum; inconclusive = response in the unintended direction; inactive = score below 0.9.
# Columns and labels:
# [1] = target: Estrogen receptor (Homo sapiens) (UniProt P03372); test: OT_ER_ERaERa_1440: Odyssey Thera (OT) 24-hour HEK293T Protein-Complementation Assay for Estrogen Receptor-alpha/-alpha Homodimer (AID 2283349);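 note: hits raise fluorescence above DMSO for agonists and antagonists alike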
# Summary of the method: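 Readout is the rise in mean fluorescence from reporter fragment complementation when ERα LBD (aa 310-547) units dimerize in HEK293T cells. Measured 24 h after dosing and analysed as increase over DMSO control.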
# [2] = target: Estrogen receptor (Homo sapiens) (UniProt P03372); test: OT_ER_ERaERa_0480: Odyssey Thera (OT) 8-hour HEK293T Protein-Complementation Assay for Estrogen Receptor-alpha/-alpha Homodimer (AID 2283351);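 note: rise in fluorescence from reassembled reporter fragments on ERα LBD homodimer in nucleus or whole cell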
# Summary of the method: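 The readout is complementation of fragments fused to the human ER alpha ligand-binding domain (aa 310-547), stably expressed in HEK293T cells. After 8 h of exposure, the increase in nuclear/cytoplasmic fluorescence was measured by laser scanning cytometry and fitted relative to DMSO.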
# [3] = target: T1, Estrogen receptor (Homo sapiens) + Estrogen receptor beta (Homo sapiens) (UniProt P03372+Q92731); test: OT_ER_ERaERb_0480: Odyssey Thera (OT) 8-hour HEK293T Protein-Complementation Assay for Estrogen Receptor-alpha/-beta Heterodimer (AID 2283352)
# Summary of the method: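 Fluorescence intensity readout from a protein-fragment complementation reporter in HEK293T; ER-alpha/ER-beta LBD heterodimer. Dosing 8 h. Gain-of-signal fit relative to DMSO negative control; laser scanning cytometry of whole-well cell population.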
# [4] = target: T1, Estrogen receptor (Homo sapiens) + Estrogen receptor beta (Homo sapiens); test: OT_ER_ERaERb_1440: Odyssey Thera (OT) 24-hour HEK293T Protein-Complementation Assay for Estrogen Receptor-alpha/-beta Homodimer (AID 2283356);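 note: heteromer of ER alpha and ER beta binding domains; hits raise reporter fluorescence and both agonists and antagonists give an increase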
# Summary of the method: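 Readout: mean fluorescence intensity in nucleus (agonists) or nucleus plus cytoplasm (antagonists), read by laser scanning cytometer after 24 h compound exposure of HEK293T cells carrying ERα/ERβ LBD fragment-complementation constructs; DMSO baseline.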
# [5] = target: Estrogen receptor beta (Homo sapiens) (UniProt Q92731); test: OT_ER_ERbERb_0480: Odyssey Thera (OT) 8-hour HEK293T Protein-Complementation Assay for Estrogen Receptor-beta/-beta Homodimer (AID 2283357);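 note: active means signal gain over DMSO baseline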
# Summary of the method: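 Readout: increase in mean fluorescence intensity (nucleus for agonists; nucleus plus cytoplasm for antagonists) relative to DMSO, from a reporter-fragment complementation of human ER-beta LBD homodimer in HEK293T cells dosed 8 hours.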
# [6] = target: Estrogen receptor beta (Homo sapiens) (UniProt Q92731); test: OT_ER_ERbERb_1440: Odyssey Thera (OT) 24-hour HEK293T Protein-Complementation Assay for Estrogen Receptor-beta/-beta Homodimer (AID 2283380);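 note: scored as signal increase over DMSO baseline for both agonists and antagonists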
# Summary of the method: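 HEK293T cells stably expressing human ER-beta LBD (aa 310-547) PCA homodimer pair, dosed 24 h; formaldehyde-fixed, Draq5-stained. Readout: increase in nuclear (agonist) or nuclear plus cytoplasmic (antagonist) fluorescence intensity versus DMSO, gain-of-signal fitting.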
# [7] = target: Estrogen receptor (Homo sapiens) (UniProt P03372); test: OT_ERa_GFPERaERE_0480: Odyssey Thera (OT) 8-hour HeLa Transcription Induction Assay for Estrogen Receptor (AID 2283381; active = hit-call score of the fitted dose curve at least 0.9, where 1 is the maximum; inactive = score below 0.9)
# Summary of the method: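 HeLa cells expressing GFP reporter under estrogen response element, imaged 8 h after dosing. GFP induction quantified by high-content fluorescence microscopy image analysis; gain of signal fitted versus DMSO.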
# [8] = target: Estrogen receptor (Homo sapiens) (UniProt P03372); test: OT_ERa_GFPERaERE_0120: Odyssey Thera (OT) 2-hour HeLa Transcription Induction Assay for Estrogen Receptor (AID 2283382)
# Summary of the method: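 HeLa cells were dosed for 2 h, then GFP reporter induction was quantified by fluorescence microscopy with high-content image analysis. Gain of signal fitted against DMSO baseline.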
# [9] = target: Retinoic acid receptor RXR-alpha (Homo sapiens) (UniProt P19793); test: OT_NURR1_NURR1RXRa_0480: Odyssey Thera (OT) 8-hour HEK293T Protein Complementation Assay for Nurr1/retinoid X receptor (RXR) (AID 2283385)
# Summary of the method: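 HEK293T cells expressing Nurr1 and RXRα fused to reporter fragments (protein-fragment complementation); fluorescence measured 8 h after dosing. Gain of signal fitted relative to DMSO.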
# [10] = target: Retinoic acid receptor RXR-alpha (Homo sapiens) (UniProt P19793); test: OT_NURR1_NURR1RXRa_1440: Odyssey Thera (OT) 24-hour HEK293T Protein Complementation Assay for Nurr1/retinoid X receptor (RXR) (AID 2283386)
# Summary of the method: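 HEK293T protein-fragment complementation of Nurr1 and RXRα fused to reporter fragments; compounds 24 h. Fluorescence gain from reconstituted reporter fitted versus DMSO.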
# [11] = target: Peroxisome proliferator-activated receptor gamma (Homo sapiens) (UniProt P37231); test: OT_PPARg_PPARgSRC1_1440: Odyssey Thera (OT) 24-hour Protein-Complementation Assay for Peroxisome Proliferator-activated Receptor Gamma/ SRC-1 Co-activator (AID 2283388);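 note: nuclear to cytoplasmic ratio of reconstituted Venus YFP fluorescence in fixed imaged cells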
# Summary of the method: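 Readout: nuclear-to-cytoplasmic 488 nm fluorescence ratio, ≥350 cells per image, 8 images per well, after 24 h compound exposure of HEK293T expressing PPARg/SRC-1 split-YFP fusions. Activity fitted in positive direction against DMSO.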
# [12] = read-out: Fatty acid synthase (Homo sapiens) (UniProt P49327); test: LTEA_HepaRG_FASN: Life Technologies and Expression Analysis (LTEA) Assay for Fatty Acid Synthase (FASN) using HepaRG (AID 2283448; active = hit-call score of the fitted dose curve at least 0.9, where 1 is the maximum; inactive = score below 0.9); conditions: mRNA level, 48 h; actives raise or lower the signal
# Summary of the method: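 Differentiated HepaRG cells in serum-free induction medium exposed 48 h in duplicate to eight half-log concentrations, top 100 uM, 0.5% DMSO. FASN mRNA by qRT-PCR normalised to ACTB, GAPDH, POLR2A; bidirectional fit versus DMSO.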
# [13] = read-out: Cyclin D2 (CCND2), CCND2 (gene 894); test: LTEA_HepaRG_CCND2: Life Technologies and Expression Analysis (LTEA) Assay for Cyclin D2 (CCND2) using HepaRG (AID 2283449; active = hit-call score of the fitted dose curve at least 0.9, where 1 is the maximum; inactive = score below 0.9;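 note: CCND2 transcript measured by TaqMan qRT-PCR and normalised to three housekeeping genes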); conditions: mRNA level, 48 h; actives raise or lower the signal
# Summary of the method: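 Differentiated human HepaRG cells were exposed for 48 h in serum-free induction medium to eight half-log concentrations topping at 100 uM (0.5% DMSO vehicle). CCND2 mRNA was quantified by TaqMan qRT-PCR, normalised to ACTB, GAPDH and POLR2A, and fitted bidirectionally against DMSO.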
# [14] = read-out: Cyclin Dependent Kinase Inhibitor 1A (CDKN1A), CDKN1A (gene 1026); test: LTEA_HepaRG_CDKN1A: Life Technologies and Expression Analysis (LTEA) Assay for Cyclin Dependent Kinase Inhibitor 1A (CDKN1A) using HepaRG (AID 2283450; active = hit-call score of the fitted dose curve at least 0.9, where 1 is the maximum; inactive = score below 0.9); conditions: mRNA level, 48 h; actives raise or lower the signal
# Summary of the method: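 HepaRG, 48 h dosing, 8-pt half-log series from 100 uM top, 0.5% DMSO vehicle, duplicates. Readout: TaqMan qRT-PCR of CDKN1A transcript, housekeeping-normalized (ACTB, GAPDH, POLR2A). Up/down curve fit relative to DMSO.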
# [15] = read-out: Cyclin D1 (CCND1), CCND1 (gene 595); test: LTEA_HepaRG_CCND1: Life Technologies and Expression Analysis (LTEA) Assay for Cyclin D1 (CCND1) using HepaRG (AID 2283451; active = hit-call score of the fitted dose curve at least 0.9, where 1 is the maximum; inactive = score below 0.9); conditions: mRNA level, 48 h; actives raise or lower the signal
# Summary of the method: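 qRT-PCR (Fluidigm 96.96 array) read-out of transcript level, housekeeping-normalized (ACTB/GAPDH/POLR2A). HepaRG cells, 48 h chemical exposure, 8-point half-log series from 100 uM, 0.5% DMSO vehicle; gain or loss relative to DMSO baseline.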
# [16] = read-out: catalase (CAT), CAT (gene 847); test: LTEA_HepaRG_CAT: Life Technologies and Expression Analysis (LTEA) Assay for catalase (CAT) using HepaRG (AID 2283452; active = hit-call score of the fitted dose curve at least 0.9, where 1 is the maximum; inactive = score below 0.9); conditions: mRNA level, 48 h; actives raise or lower the signal
# Summary of the method: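 Differentiated HepaRG cells in serum-free induction medium were dosed 48 h in duplicate, eight half-log concentrations from 100 uM in 0.5% DMSO. Transcript measured by TaqMan qRT-PCR, normalised to ACTB/GAPDH/POLR2A, fitted bidirectionally against DMSO.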
# [17] = read-out: flavin-containing dimethylaniline monooxygenases 3 (FMO3), FMO3 (gene 2328); test: LTEA_HepaRG_FMO3: Life Technologies and Expression Analysis (LTEA) Assay for flavin-containing dimethylaniline monooxygenases 3 (FMO3) using HepaRG (AID 2283453; active = hit-call score of the fitted dose curve at least 0.9, where 1 is the maximum; inactive = score below 0.9); conditions: mRNA level, 48 h; actives raise or lower the signal
# Summary of the method: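 Differentiated HepaRG cells in serum-free induction medium, exposed 48 h in duplicate to 8 half-log concentrations up to 100 uM in 0.5% DMSO. FMO3 mRNA by qRT-PCR, normalized to ACTB, GAPDH, POLR2A; bidirectional fit vs DMSO.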
# [18] = read-out: Cytochrome P450 (CYP1A1), CYP1A1 (gene 1543); test: LTEA_HepaRG_CYP1A1: Life Technologies and Expression Analysis (LTEA) Assay for Cytochrome P450 (CYP1A1) using HepaRG (AID 2283454; active = hit-call score of the fitted dose curve at least 0.9, where 1 is the maximum; inactive = score below 0.9); conditions: mRNA level, 48 h; actives raise or lower the signal
# Summary of the method: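 qRT-PCR read-out: CYP1A1 transcript normalized to three housekeeping genes, fitted bidirectionally against 0.5% DMSO vehicle baseline. Human HepaRG cells, 48 h chemical exposure, 8-point half-log series topping at 100 uM.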
# Retinoic acid receptor RXR-alpha (Homo sapiens), sequence (P19793 whole entry, looked up, the tested form may be a part): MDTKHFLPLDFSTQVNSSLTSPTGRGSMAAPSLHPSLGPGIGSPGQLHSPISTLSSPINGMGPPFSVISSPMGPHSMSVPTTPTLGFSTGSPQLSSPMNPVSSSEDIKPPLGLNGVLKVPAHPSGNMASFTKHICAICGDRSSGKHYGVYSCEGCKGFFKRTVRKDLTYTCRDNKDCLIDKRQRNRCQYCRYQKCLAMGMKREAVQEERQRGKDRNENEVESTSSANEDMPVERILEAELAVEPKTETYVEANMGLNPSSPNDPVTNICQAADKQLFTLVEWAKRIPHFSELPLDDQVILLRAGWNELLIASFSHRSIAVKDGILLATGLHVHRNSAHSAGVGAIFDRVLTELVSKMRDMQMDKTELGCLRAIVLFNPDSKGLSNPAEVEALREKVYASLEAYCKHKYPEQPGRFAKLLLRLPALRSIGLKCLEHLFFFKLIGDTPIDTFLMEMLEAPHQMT
# Estrogen receptor (Homo sapiens), sequence (P03372 whole entry, looked up, the tested form may be a part): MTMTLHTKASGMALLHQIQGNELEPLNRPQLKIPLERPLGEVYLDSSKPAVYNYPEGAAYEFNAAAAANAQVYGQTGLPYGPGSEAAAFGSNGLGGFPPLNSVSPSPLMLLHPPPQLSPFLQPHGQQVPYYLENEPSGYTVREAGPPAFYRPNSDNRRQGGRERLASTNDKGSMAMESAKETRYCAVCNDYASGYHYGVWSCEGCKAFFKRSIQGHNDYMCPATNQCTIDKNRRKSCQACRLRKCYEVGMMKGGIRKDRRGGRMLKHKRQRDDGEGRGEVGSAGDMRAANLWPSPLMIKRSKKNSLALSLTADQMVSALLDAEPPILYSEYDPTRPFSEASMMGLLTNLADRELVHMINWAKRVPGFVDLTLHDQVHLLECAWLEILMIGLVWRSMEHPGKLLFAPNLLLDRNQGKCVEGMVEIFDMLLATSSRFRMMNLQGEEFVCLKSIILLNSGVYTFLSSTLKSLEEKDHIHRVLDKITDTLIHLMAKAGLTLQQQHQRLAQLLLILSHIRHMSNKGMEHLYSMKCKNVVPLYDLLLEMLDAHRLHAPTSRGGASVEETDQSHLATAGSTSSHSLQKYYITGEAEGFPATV
# Peroxisome proliferator-activated receptor gamma (Homo sapiens), sequence (P37231 whole entry, looked up, the tested form may be a part): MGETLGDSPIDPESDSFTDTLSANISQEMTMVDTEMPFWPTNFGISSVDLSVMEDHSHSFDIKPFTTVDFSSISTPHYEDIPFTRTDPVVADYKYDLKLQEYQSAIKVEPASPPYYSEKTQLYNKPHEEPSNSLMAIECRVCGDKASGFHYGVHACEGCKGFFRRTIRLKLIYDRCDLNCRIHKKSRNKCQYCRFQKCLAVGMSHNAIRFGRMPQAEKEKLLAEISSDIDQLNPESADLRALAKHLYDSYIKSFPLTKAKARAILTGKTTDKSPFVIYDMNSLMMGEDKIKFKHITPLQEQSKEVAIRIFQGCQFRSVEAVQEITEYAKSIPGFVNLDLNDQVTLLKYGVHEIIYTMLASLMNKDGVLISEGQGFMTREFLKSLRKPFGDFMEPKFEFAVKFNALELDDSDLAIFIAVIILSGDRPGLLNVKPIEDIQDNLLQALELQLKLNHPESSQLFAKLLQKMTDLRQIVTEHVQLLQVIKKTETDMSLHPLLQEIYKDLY
# T1 sequence (P03372 whole entry, looked up, the tested form may be a part): as the sequence (P03372 whole entry, looked up, the tested form may be a part) above
# T1 sequence (Q92731 whole entry, looked up, the tested form may be a part): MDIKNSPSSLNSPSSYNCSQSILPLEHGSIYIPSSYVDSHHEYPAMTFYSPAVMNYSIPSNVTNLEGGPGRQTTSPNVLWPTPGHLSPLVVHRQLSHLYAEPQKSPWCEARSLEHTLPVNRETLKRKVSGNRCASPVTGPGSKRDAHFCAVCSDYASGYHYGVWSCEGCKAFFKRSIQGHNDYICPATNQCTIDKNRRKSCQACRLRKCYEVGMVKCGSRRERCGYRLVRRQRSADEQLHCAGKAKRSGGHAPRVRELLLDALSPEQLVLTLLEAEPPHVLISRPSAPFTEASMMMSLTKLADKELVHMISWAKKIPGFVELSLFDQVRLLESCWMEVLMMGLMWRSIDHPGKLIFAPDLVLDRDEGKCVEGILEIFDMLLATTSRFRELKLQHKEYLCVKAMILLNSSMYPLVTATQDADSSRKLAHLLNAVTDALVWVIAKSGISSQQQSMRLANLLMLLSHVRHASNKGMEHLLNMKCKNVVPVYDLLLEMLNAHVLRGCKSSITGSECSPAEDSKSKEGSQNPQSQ
# Estrogen receptor beta (Homo sapiens), sequence (Q92731 whole entry, looked up, the tested form may be a part): as above
# Fatty acid synthase (Homo sapiens), sequence (P49327 whole entry, looked up): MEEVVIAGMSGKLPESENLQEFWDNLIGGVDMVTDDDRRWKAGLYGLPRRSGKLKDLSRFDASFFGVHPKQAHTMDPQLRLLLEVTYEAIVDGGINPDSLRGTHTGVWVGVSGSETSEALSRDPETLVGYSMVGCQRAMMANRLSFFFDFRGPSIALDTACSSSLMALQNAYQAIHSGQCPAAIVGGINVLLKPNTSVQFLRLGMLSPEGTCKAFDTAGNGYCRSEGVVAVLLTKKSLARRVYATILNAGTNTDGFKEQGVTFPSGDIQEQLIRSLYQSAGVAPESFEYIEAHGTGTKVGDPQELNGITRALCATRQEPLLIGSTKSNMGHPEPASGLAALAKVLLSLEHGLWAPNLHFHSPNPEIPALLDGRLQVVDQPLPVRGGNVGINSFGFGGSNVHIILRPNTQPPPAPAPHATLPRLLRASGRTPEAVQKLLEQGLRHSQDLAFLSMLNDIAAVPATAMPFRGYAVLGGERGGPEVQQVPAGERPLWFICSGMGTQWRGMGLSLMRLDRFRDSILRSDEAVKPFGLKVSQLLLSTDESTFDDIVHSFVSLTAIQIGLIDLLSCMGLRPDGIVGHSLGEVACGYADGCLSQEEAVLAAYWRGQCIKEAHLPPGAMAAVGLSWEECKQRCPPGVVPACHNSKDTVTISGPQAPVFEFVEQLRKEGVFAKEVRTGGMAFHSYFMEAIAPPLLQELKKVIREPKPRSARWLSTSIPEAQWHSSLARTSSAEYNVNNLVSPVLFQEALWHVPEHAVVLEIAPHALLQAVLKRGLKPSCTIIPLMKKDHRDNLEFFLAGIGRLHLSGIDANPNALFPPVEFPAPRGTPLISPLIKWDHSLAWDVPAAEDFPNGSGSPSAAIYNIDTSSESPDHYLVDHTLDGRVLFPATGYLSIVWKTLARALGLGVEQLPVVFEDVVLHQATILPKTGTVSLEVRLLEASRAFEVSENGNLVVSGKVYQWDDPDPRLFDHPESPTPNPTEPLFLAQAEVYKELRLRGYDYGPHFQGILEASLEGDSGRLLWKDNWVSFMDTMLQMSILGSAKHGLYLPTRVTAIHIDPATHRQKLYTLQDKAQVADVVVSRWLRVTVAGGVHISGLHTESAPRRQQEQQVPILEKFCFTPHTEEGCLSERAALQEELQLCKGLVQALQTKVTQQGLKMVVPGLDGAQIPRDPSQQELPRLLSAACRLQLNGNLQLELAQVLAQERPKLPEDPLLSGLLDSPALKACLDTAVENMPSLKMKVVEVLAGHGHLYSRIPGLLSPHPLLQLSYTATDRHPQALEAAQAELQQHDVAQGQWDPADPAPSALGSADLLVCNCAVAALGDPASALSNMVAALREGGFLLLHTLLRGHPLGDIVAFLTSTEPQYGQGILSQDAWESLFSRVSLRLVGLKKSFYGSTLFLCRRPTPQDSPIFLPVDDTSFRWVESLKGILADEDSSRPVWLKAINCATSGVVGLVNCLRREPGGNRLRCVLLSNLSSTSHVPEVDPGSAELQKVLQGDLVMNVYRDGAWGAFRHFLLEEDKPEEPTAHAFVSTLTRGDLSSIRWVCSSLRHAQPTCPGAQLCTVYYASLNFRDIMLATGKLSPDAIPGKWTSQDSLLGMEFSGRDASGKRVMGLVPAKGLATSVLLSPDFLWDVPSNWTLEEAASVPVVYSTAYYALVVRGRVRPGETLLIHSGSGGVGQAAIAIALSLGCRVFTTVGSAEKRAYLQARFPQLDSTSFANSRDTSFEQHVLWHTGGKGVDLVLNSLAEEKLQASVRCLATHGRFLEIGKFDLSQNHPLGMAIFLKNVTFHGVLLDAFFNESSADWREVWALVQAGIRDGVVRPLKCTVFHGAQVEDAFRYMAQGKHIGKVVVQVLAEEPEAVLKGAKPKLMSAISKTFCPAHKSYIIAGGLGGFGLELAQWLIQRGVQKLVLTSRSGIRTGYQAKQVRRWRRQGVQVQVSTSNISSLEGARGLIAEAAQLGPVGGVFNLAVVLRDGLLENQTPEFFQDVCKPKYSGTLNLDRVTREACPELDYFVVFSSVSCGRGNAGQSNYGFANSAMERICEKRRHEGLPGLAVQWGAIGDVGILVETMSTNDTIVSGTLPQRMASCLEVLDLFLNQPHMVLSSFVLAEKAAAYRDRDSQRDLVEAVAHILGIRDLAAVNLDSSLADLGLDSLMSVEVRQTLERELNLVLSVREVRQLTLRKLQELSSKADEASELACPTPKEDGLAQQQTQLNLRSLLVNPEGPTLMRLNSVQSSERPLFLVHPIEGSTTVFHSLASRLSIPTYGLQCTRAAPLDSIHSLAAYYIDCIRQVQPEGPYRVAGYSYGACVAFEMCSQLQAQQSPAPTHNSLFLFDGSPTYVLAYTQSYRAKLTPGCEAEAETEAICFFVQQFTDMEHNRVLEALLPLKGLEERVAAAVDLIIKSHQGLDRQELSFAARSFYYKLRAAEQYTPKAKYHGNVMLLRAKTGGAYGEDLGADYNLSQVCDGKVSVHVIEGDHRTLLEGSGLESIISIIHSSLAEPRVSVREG
structure (smiles),measurement,setting,value
c1cc[n+]2c(c1)-c1cccc[n+]1CC2,outcome,[1],inactive
same,outcome,[2],inactive
same,outcome,[3],inactive
same,outcome,[4],inactive
same,outcome,[5],inactive
same,outcome,[6],inactive
same,outcome,[7],inactive
same,outcome,[8],inactive
same,outcome,[9],inactive
same,outcome,[10],inactive
same,outcome,[11],inactive
same,outcome,[12],inactive
same,outcome,[13],inactive
same,outcome,[14],inactive
same,outcome,[15],inactive
same,outcome,[16],inactive
same,outcome,[17],inactive
same,AC50,[18],22.4 µM (active)
